In general, inhibition refers to the change of the read-out against control, counted positive when it falls.

SMILES strings stand for the structures. Hit rate of the full screen: of about 2,000 compounds, about 110 (5.5%) showed an effect of 50% or more. What follows is part of a selection rich in strong results, with near analogues and random picks from the rest.

In this test the target is Genome polyprotein (dengue virus type 2) (UniProt P29990).
Where [1] appears, read: Thailand/16681/1984, Concentration 25.0 uM, Number of replicates 1.0.

For `Cc1cc(CO)c2cccc(CC(=O)Nc3cc(C)on3)c2n1`, the inhibition (Thailand/16681/1984, Concentration 49.95 uM, Number of replicates 2.0, Standard deviation 0.056769444720657654 %) was determined as 98.7% and the inhibition (Thailand/16681/1984, Concentration 99.9 uM, Number of replicates 2.0, Standard deviation 0.01177144620169866 %) was found to be 99.4%.

Regarding `Cc1cc(CO)c2cccc(CC(=O)NCc3c(C)noc3C)c2n1`, the inhibition by setting is: (Thailand/16681/1984, Concentration 49.95 uM, Number of replicates 2.0, Standard deviation 0.8979901952671747 %) -6.95%; (Thailand/16681/1984, Concentration 99.9 uM, Number of replicates 2.0, Standard deviation 0.7380557178102791 %) -7.49%.

For `Cc1cc(CO)c2cccc(Cc3ccccc3C(=O)Nc3cc(C)on3)c2n1`, the inhibition reads like this: (Thailand/16681/1984, Concentration 49.95 uM, Number of replicates 2.0, Standard deviation 1.5788782649320652 %) 8.61%; (Thailand/16681/1984, Concentration 99.9 uM, Number of replicates 2.0, Standard deviation 0.4297535440018178 %) 25.7%.

Take `Cc1cc(CO)c2cccc(Cc3cccc(C(=O)Nc4cc(C)[nH]n4)c3)c2n1`: the inhibition was 0.711% (Thailand/16681/1984, Concentration 49.95 uM, Number of replicates 2.0, Standard deviation 1.9137700846759278 %) and 3.33% (Thailand/16681/1984, Concentration 99.9 uM, Number of replicates 2.0, Standard deviation 1.69961162141419 %).

`Cc1cc(CO)c2cccc(Cc3cccc(C(=O)Nc4cc(C)on4)c3)c2n1`: the inhibition (Thailand/16681/1984, Concentration 49.95 uM, Number of replicates 2.0, Standard deviation 1.544383261062021 %) amounted to 29.6% and the inhibition (Thailand/16681/1984, Concentration 99.9 uM, Number of replicates 2.0, Standard deviation 16.942938692438737 %) came out at 63.9%.

Turning to `Cc1cc(CO)c2cccc(CC(=O)Nc3cc(C)[nH]n3)c2n1`, the inhibition (Thailand/16681/1984, Concentration 49.95 uM, Number of replicates 2.0, Standard deviation 0.6660500187655393 %) turned out to be 4.74% and the inhibition (Thailand/16681/1984, Concentration 99.9 uM, Number of replicates 2.0, Standard deviation 2.9944546877986085 %) is 12.6%.

Consider `COc1ccc(-c2cc(NC(=O)C3CCN(c4ccc(C=O)cc4)CC3)[nH]n2)cc1`, for which the inhibition under setting [1] stood at 0.343%.

For the compound `c1cnc2c(C3CCN(Cc4cscn4)CC3)c[nH]c2c1`, the inhibition runs as follows: (Thailand/16681/1984, Concentration 49.5 uM, Number of replicates 2.0, Standard deviation 1.714470745737797 %) -3.42%; (Thailand/16681/1984, Concentration 99.01 uM, Number of replicates 2.0, Standard deviation 2.482934234636928 %) -3.54%; (Thailand/16681/1984, Concentration 198.0 uM, Number of replicates 2.0, Standard deviation 1.6201369950511377 %) -3.14%.

Regarding `C[C@@H](Cc1ccc(O)cc1)NC(=O)C1CCN(c2ccc(C=O)cc2)CC1`, the inhibition under setting [1] came out at 12.7%.

Consider `Cc1cc(CO)c2cccc(CC(=O)N3CC4(CCCOC4)C3)c2n1`, for which the inhibition by setting is: (Thailand/16681/1984, Concentration 49.95 uM, Number of replicates 2.0, Standard deviation 0.772673116128399 %) -6.59%; (Thailand/16681/1984, Concentration 99.9 uM, Number of replicates 2.0, Standard deviation 1.1105448445025274 %) -6.27%.

Regarding `CC(C)(CO)NC(=O)c1cc(Cl)cc(NC(=O)c2cc(-c3ccc(Cl)cc3)n[nH]2)c1`, the inhibition reads like this: (Thailand/16681/1984, Concentration 49.5 uM, Number of replicates 2.0, Standard deviation 0.12694171370832513 %) 1.06%; (Thailand/16681/1984, Concentration 99.01 uM, Number of replicates 2.0, Standard deviation 0.3683389265193805 %) 1.45%; (Thailand/16681/1984, Concentration 198.0 uM, Number of replicates 2.0, Standard deviation 0.21850629000727306 %) 2.52%.

In the case of `Cc1cc(CO)c2cccc(C[C@H](NC(=O)C(=O)c3ccco3)C(=O)O)c2n1`, the inhibition worked out at 1.13% (Thailand/16681/1984, Concentration 49.95 uM, Number of replicates 2.0, Standard deviation 2.1984135254678594 %) and 5.56% (Thailand/16681/1984, Concentration 99.9 uM, Number of replicates 2.0, Standard deviation 0.8113996635889369 %).

Take `c1ccc2c(CN3CCC(c4c[nH]c5cccnc45)CC3)n[nH]c2c1`: the inhibition (Thailand/16681/1984, Concentration 49.5 uM, Number of replicates 2.0, Standard deviation 0.8795107409501791 %) came out at 2.18%; the inhibition (Thailand/16681/1984, Concentration 99.01 uM, Number of replicates 2.0, Standard deviation 0.8626664157680123 %) is 3.05%; the inhibition (Thailand/16681/1984, Concentration 198.0 uM, Number of replicates 2.0, Standard deviation 1.2603111418750788 %) was 5.34%.

Regarding `Cc1cc(CO)c2cccc(C[C@H](NC(=O)C[C@H]3CCCN3)C(=O)O)c2n1`, the inhibition is, setting by setting: (Thailand/16681/1984, Concentration 49.95 uM, Number of replicates 2.0, Standard deviation 0.0013512279632592627 %) 3.5%; (Thailand/16681/1984, Concentration 99.9 uM, Number of replicates 2.0, Standard deviation 1.378906641613337 %) 9%.

Regarding `Cc1cnccc1NC(=O)c1cc(C2CCC2)n(C)c1C`, the inhibition was 0.618% (Thailand/16681/1984, Concentration 49.5 uM, Number of replicates 2.0, Standard deviation 0.7067686370209446 %); 1.95% (Thailand/16681/1984, Concentration 99.01 uM, Number of replicates 2.0, Standard deviation 0.7459418989288495 %); 4.33% (Thailand/16681/1984, Concentration 198.0 uM, Number of replicates 2.0, Standard deviation 0.11875700646175207 %).

Take `CCc1ccc(-c2nc3c(C(=O)Nc4ccc5c(c4)CNC5)cc(Cl)cc3[nH]2)cc1`: the inhibition by setting is: (Thailand/16681/1984, Concentration 99.5 uM, Number of replicates 2.0, Standard deviation 0.07636874080258764 %) 91.5%; (Thailand/16681/1984, Concentration 295.6 uM, Number of replicates 2.0, Standard deviation 0.5542721932424032 %) 83.9%.

On to `N#Cc1cccc(-c2nc3c(C(=O)NCc4cccnc4)cc(Cl)cc3[nH]2)c1`, for which the inhibition amounted to 6.57% (Thailand/16681/1984, Concentration 99.5 uM, Number of replicates 2.0, Standard deviation 2.321247122631555 %) and 38.2% (Thailand/16681/1984, Concentration 295.6 uM, Number of replicates 2.0, Standard deviation 6.98688470817418 %).

With `CC(C)NC(=O)[C@H](Nc1ccc2c(c1)CNC2)c1cc(Cl)cc2[nH]c(-c3ccccc3)nc12`, the inhibition (Thailand/16681/1984, Concentration 99.5 uM, Number of replicates 2.0, Standard deviation 1.6408381783405366 %) is 91.5% and the inhibition (Thailand/16681/1984, Concentration 295.6 uM, Number of replicates 2.0, Standard deviation 0.018514941963441705 %) came out at 97.4%.

As to `N#Cc1cccc(-c2nc3c(C(=O)Nc4ccncc4)cc(Cl)cc3[nH]2)c1`, the inhibition came out at 6.92% (Thailand/16681/1984, Concentration 99.5 uM, Number of replicates 2.0, Standard deviation 0.8007493235576281 %) and 36.2% (Thailand/16681/1984, Concentration 295.6 uM, Number of replicates 2.0, Standard deviation 3.318711635404566 %).

For the compound `O=C(Nc1ccc2c(c1)CNC2)c1cc(Cl)cc2[nH]c(-c3cc(C4CC4)[nH]n3)nc12`, the inhibition (Thailand/16681/1984, Concentration 99.5 uM, Number of replicates 2.0, Standard deviation 0.13306805316732315 %) came to 94.6% and the inhibition (Thailand/16681/1984, Concentration 295.6 uM, Number of replicates 2.0, Standard deviation 0.23606011523727233 %) came to 88.6%.

For `N#Cc1cccc(-c2nc3c(C(=O)Nc4cccnc4)cc(Cl)cc3[nH]2)c1`, the inhibition by setting is: (Thailand/16681/1984, Concentration 99.5 uM, Number of replicates 2.0, Standard deviation 0.04165727071859149 %) 7.45%; (Thailand/16681/1984, Concentration 295.6 uM, Number of replicates 2.0, Standard deviation 4.418006643102565 %) 20.3%.

Values taken from ChEMBL document CHEMBL5606460, “ASAP - DENV-2 NS2B-NS3 protease fluorescence single point” (2024).
